Y pestis TopoI: Y. pestis Topo-I inhibition via cleavage products; Y. pestis Topo-I cleavage product accumulation, plate reader; activity, % at 10 µM; hit rate 0.064% among 360,000; AID 504884; in the data active = activity above about 50%, passing the limit was not always enough; inconclusive = no clear call, values can overlap the other calls
CCHFV vOTU inh: CCHFV vOTU protease inhibition | hit rate 0.55% among 370,000 | Pep-AMC fluorescence | inhibition, % at 11.5 µM; in the data active = inhibition above about 30%
PrPC surface inh: inhibitors of human cell surface prion protein PrPC | P04156 | TR-FRET read-out | inhibition, % at 13.8 µM | hit rate 0.43% among 370,000; in the data active = inhibition above about 24%
MazEF act: MazEF (E. coli) toxin RNase activation; P0AE70; FAM/BHQ RNA-DNA oligo cleavage fluorescence, 5 h; activation, % at 20 µM; hit rate 0.32% among 350,000; in the data active = activation above about 50%
Target sequence (P0AE70 whole entry, looked up): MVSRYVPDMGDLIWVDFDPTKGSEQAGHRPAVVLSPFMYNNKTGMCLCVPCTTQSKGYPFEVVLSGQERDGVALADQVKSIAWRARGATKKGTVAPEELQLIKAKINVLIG
BH1578 lux ind: induces V. cholerae light production without autoinducers; V. cholerae BH1578 lux reporter, luminescence, 6 h; activation, % at 18.7 µM; hit rate 0.16% among 350,000; AID 588436; in the data active = activation mostly above about 9.7%, no sharp cut-off; inconclusive = no clear call, values can overlap the other calls; inactive = mostly below about 3.7%
DUSP3 inh: inhibitors of human VHR1 phosphatase (DUSP3) | P51452 | recombinant VHR phosphatase, pNPP absorbance | inhibition, % at 13.3 µM | hit rate 0.52% among 290,000; in the data active = inhibition above about 50%
Target sequence (P51452 whole entry, looked up): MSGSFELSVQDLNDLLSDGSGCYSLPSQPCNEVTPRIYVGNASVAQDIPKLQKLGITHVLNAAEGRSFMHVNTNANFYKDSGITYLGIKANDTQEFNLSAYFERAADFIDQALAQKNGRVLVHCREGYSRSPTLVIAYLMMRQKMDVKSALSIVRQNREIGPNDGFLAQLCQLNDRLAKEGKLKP
A number is an active result; – = inactive; ? = inconclusive; · = no result shown; + = active, no number. Rows were chosen to be rich in hits. Some 1.8% of all compounds tested hit in one or more screens of this group.

SMILES	Y pestis TopoI	CCHFV vOTU inh	PrPC surface inh	MazEF act	BH1578 lux ind	DUSP3 inh
CCN(CC)c1ccc(-c2nn3c(-c4ccccc4Cl)nnc3s2)cc1	·	–	–	·	·	·
COc1ccc(CCn2c(C3CCCCC3)nc3c(c(=O)c4ccccc4n3C)c2=O)cc1	–	–	–	–	–	–
CN1C(=O)C(C)(C)c2cc(S(=O)(=O)N3CCCC3C(=O)NCc3ccc(F)cc3)ccc21 (centres undefined)	–	–	–	–	–	–
COc1ccc(C(=O)c2c(C)oc3ccc(O)cc23)cc1	–	–	–	–	–	–
C[C@H]1[C@@H](OC(=O)NCc2ccco2)CC[C@@]23CCCN2C(=O)CCC[C@@H]13	·	·	–	·	·	·
N#C/C(=C/C1=C(N2CCOCC2)C(=C/c2cccc([N+](=O)[O-])c2)/CC1)C(=O)Nc1ccccc1F	–	–	–	636	–	·
CCOC(=O)C[C@H]1c2ccccc2S(=O)(=O)N1c1ccccc1	–	–	–	–	–	·
N#Cc1c(N2CCCC2)nc(N)c2c(N)nc(N3CCCC3)cc12	–	72	–	–	–	–
C=CCC(C(=O)OC)(C(=O)OC)c1ccc([N+](=O)[O-])cn1	–	–	–	–	–	52
C[C@H](O)[C@@H]1CN2CCc3ccc(-c4ccc5c(c4)OCO5)cc3[C@@H]2C[C@@H]1N(C)CC1CCCCC1	·	–	–	·	·	·
O=C1CNC(=S)N1CCc1ccc(O)c(O)c1	–	–	–	–	–	–
O=C(Cc1ccc(F)cc1)Nc1ccc(Cl)cn1	–	–	–	–	–	60
CCOC(=O)C1=CN(Cc2cccc(F)c2)S(=O)(=O)N(CC)C1c1ccc2ccccc2c1 (centres undefined)	–	–	–	–	–	·
CCNC(=S)Nc1ccc(N2CCCCC2)cc1	–	–	–	–	·	–
CCN(CC)c1ccc(NC2CC(=O)N(CCc3ccc(OC)cc3)C2=O)cc1 (centres undefined)	–	–	–	60.5	–	–
Cc1cc(C(=O)OCC(=O)Nc2ccccc2C#N)c(C)o1	–	–	–	–	390	·
Cc1c(C(=O)Oc2cc(N)n(S(C)(=O)=O)n2)cccc1[N+](=O)[O-]	–	–	–	74	–	–
C[C@H](NC(=O)c1cc2c(cn1)[nH]c1ccccc12)C(=O)O	–	–	–	–	–	57.3
O=C(C1CCCN1S(=O)(=O)c1ccc([N+](=O)[O-])cc1)N1CCN(c2ccccc2)CC1 (centres undefined)	·	–	–	·	·	·
CC(C)OC(=O)c1nn2c(C(F)(F)F)cc(-c3ccc(Br)o3)nc2c1Br	–	–	–	351	–	–
Cc1ccc(-n2nnnc2SCc2nc3sc(C)c(C)c3c(=O)[nH]2)cc1	–	–	–	68	–	–
COC(=O)/C=c1/s/c(=C(\C#N)C(=O)NCc2ccco2)n(-c2ccc(C)cc2)c1=O	–	–	–	65	–	–
CCOc1ccc(CN2CCNC(=O)C2CC(=O)NCCc2ccccn2)cc1 (centres undefined)	–	–	–	–	–	–
Cc1cc(C)c(C#N)c(SCC(=O)c2cccs2)n1	–	–	–	109	–	–
Fc1ccccc1-c1nc(NCc2ccco2)c2ccccc2n1	–	–	–	–	–	–
SMILES	Y pestis TopoI	CCHFV vOTU inh	PrPC surface inh	MazEF act	BH1578 lux ind	DUSP3 inh
S=c1[nH]c2ccc3ccccc3c2[nH]1	–	–	–	–	–	53
O=C(COC(=O)c1cncc(Br)c1)NC12CC3CC(CC(C3)C1)C2	–	–	–	·	–	·
Nc1ncn([C@@H]2O[C@H](CO)[C@@H](O)[C@H]2O)c(=O)n1	–	–	41.6	–	–	·
O=C(Nc1ccccc1Cl)OCC#CCOC(=O)Nc1ccccc1Cl	54.7	–	–	–	–	·
O=C1c2ccc3c4c(ccc(c24)C(=O)N1NC(=O)C(F)(F)F)CC3	–	–	–	–	–	–
[O-]/C(=C(\C(=S)Nc1ccc(SC(F)F)cc1)[n+]1cccc(CO)c1)c1ccc(Cl)s1	61	–	–	–	–	–
CCOc1ccc(CN2CCNC(=O)C2CC(=O)NCc2ccccn2)cc1 (centres undefined)	–	–	–	–	–	54
Cc1cccc(N2C(=O)c3cccc4c(N(C)CCO)ccc(c34)C2=O)c1	–	·	·	78	–	–
COc1ccc(CNC(=O)c2ccc3c(c2)N(C)CCS3)cc1	–	–	–	–	–	–
CC1(C)C(C(=O)N2CCN(C(=O)c3ccccc3)CC2)C1(C)C	–	–	–	–	–	58
CCOC(=O)c1ccccc1NC(=O)COC(=O)c1ccc(OCC(=O)N2CCOCC2)c(OCC)c1	–	–	–	–	–	·
Cc1nc(N)c(C#N)c(-c2cccnc2)c1-c1ccccc1	–	–	–	–	–	–
COc1ccc(-c2nc(CN3CCC(C(=O)N4CCOCC4)CC3)c(C)o2)cc1C	–	–	–	–	–	56.8
COc1ccccc1-n1c(N)c(C(N)=O)sc1=S	–	–	–	–	–	52.1
CCc1ccc([C@H]2[C@@H]3C(=O)C[C@@H]4C(=O)N(CC)C(=O)[C@@H]4[C@@H]3CN2S(=O)(=O)c2ccc(C)cc2)cc1	·	–	–	·	·	·
CCOc1ccc(NS(=O)(=O)c2ccc(N)cc2)cc1	–	–	–	–	–	–
CCc1nnn2c1Cn1c3ccccc3c(=O)n1[C@@H](C(C)C)C2	·	–	–	·	·	·
CCN(CC)CCCC(C)NC(=O)c1c(NC(=O)c2ccccc2)sc2c1CCCC2 (centres undefined)	–	–	–	–	–	54
Nc1nc(Nc2cccc(F)c2)nc(NCc2ccco2)c1[N+](=O)[O-]	–	–	–	66	–	–
CN(CC#Cc1ccccc1)C(N)=NC(=O)/C=C/c1ccccc1	·	–	–	·	·	·
Cc1ccc2nc(SCC(=O)Nc3nonc3C)[nH]c2c1	–	–	–	–	–	54
CCN(C(=O)[C@H]1CC(=O)O[C@@H]1c1ccccc1)c1ccccc1	·	–	–	·	·	·
COc1ccc(-n2cc(C(=O)O)c3ccccc3c2=O)cc1	–	–	–	–	–	–
COc1ccc(-c2coc3c(CN4CCOCC4)c(O)ccc3c2=O)cc1	–	–	–	–	12.7	–
O=C(c1ccc(F)cc1Cl)N(Cc1ccccn1)CC1CCCO1 (centres undefined)	·	–	–	·	·	·
Nc1ccc(N2CCOCC2)c2nonc12	–	109	–	–	–	–
N#CCc1ccc(C(=O)c2ccccc2F)s1	–	–	–	–	25	–
CN(CC(=O)Nc1ccccc1Oc1ccccc1)Cc1ccccc1F	60	–	–	–	–	–
Cc1cc(Cl)cc2c(N=Nc3ccccc3C(=O)O)c(O)[nH]c12	–	–	–	–	–	–
Cc1ccc(CN2CCN(Cc3cn[nH]c3C3CCCCC3)CC2CCO)cc1 (centres undefined)	–	–	–	–	–	52

From PubChem BioAssay
